# Sfp inh: inhibitors of Bacillus subtilis Sfp phosphopantetheinyl transferase | Q9F4F7 | Biochemical Sfp PPTase activity, qHTS | Potency, µM, for the others: largest response in the series, negative = inhibition, most hits filed as inhibitors | actives 3.5% (n = 310,000) | AID 1490;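 also: the enzyme is Sfp with the accession as filed and its product quenches rhodamine fluorescence; potency is read from the fitted curve at half-maximal effect; 0% = enzyme reaction without inhibitor and -100% = no enzyme wells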
#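 Buffer: 50 mM Hepes-Na pH 7.6, 10 mM MgCl2, 0.01% Nonidet P-40, 0.01% BSA. Enzyme 15 nM, pre-exposed to compound 15 min; substrates then added and fluorescence change tracked over 30 min.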
# CCT chaperon mod: modulators of cytosolic chaperonin (CCT/TRiC) activity | AID 651819 | actives 0.3% (n = 360,000) | activity change, % (concentration not given with the values), hits read low | purified chaperonin ATPase assay, HTRF ADP detection, 30 min; in the data active = activity change below about -30%
#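 We incubate TRiC, 40 or 20 nM final, with library compounds at 76 uM and 10 uM ATP for 30 min at 37 °C. ADP formed is detected with Transcreener HTRF reagents after 30 min at room temperature.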
# G9a inh: inhibitors of human histone lysine methyltransferase G9a; G9a H3K9 monomethylation, AlphaScreen, 2 h; actives 8.8% (n = 350,000); Potency, µM (top dose mostly 102 µM), without a hit: at the top dose activity, negative = inhibition, actives largely listed as inhibitors; Q96KQ7; also: potency is read from the fitted curve at half-maximal effect; nearly all actives have a fitted effect of over 75% in size
#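 AlphaScreen detection with an anti-monomethyl H3K9 antibody quantified product after a 2 h room-temperature reaction containing 500 nM biotinylated H3K9 peptide, 20 µM SAM and 20 nM enzyme, which had been preincubated 15 min with compound.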
# PLK1 PBD block: PLK1 (human) polo-box domain binding inhibition | actives 2.8% (n = 360,000) | Plk1 PBD binding of FITC phosphopeptide, fluorescence polarization | AID 720504 | Potency, µM, inactives show max response, negative = inhibition, most hits filed as inhibitors | P53350; also: potency is read from the fitted curve at half-maximal effect; series mostly up to about 57 µM; nearly all actives have a fitted effect of over 65% in size
# VDR inhibitor: blocks the human vitamin D receptor; VDR-SRC2-3 peptide fluorescence polarization, 2 h; Potency, µM, for the others: max response, negative = inhibition, usual class: inhibitors; AID 504847; actives 0.93% (n = 400,000); P11473; also: potency is read from the fitted curve at half-maximal effect
# Target sequence (P11473 whole entry, looked up): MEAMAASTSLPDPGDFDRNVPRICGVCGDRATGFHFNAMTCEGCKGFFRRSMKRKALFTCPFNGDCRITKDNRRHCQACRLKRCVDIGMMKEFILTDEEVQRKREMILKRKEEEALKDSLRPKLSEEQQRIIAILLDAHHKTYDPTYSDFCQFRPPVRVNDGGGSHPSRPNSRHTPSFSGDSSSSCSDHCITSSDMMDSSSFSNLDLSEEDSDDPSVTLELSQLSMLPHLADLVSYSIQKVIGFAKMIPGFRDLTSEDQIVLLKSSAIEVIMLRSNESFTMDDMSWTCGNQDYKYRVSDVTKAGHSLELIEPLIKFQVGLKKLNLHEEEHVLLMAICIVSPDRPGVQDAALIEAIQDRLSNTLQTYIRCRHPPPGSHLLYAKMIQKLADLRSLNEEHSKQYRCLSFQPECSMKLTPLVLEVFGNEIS
#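 FP read-out; VDR + SRC2-3 coactivator peptide; 23 nl compound by pintool; 2 h RT incubation; reagents held at 4 deg C, protected from light.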
# Mm-Cpn inhibitor: blocks the Methanococcus maripaludis chaperonin Mm-Cpn. purified Mm-Cpn ATPase, ADP Transcreener TR-FRET. Potency, µM (top dose mostly 76.9 µM), for the others: top-dose activity, negative = inhibition, hits mostly inhibitors. actives 0.031% (n = 330,000). AID 504842; also: potency is read from the fitted curve at half-maximal effect; nearly all actives have a fitted effect of over 80% in size
#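 Purified archaeal Mm-CPN (25nM final) preincubated 10 min at 37degC with compound, then 10uM ATP for 30 min at 37degC; ADP measured by HTRF Transcreener TR-FRET; buffer 30 mM TRIS pH 7.4, 100mM KCl, 5mM MgCl2, 1mM DTT.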
# Numbers without * were called inactive; ? = inconclusive; . = no result given; ! = a repeat was not active; [ ] = another dose, or the depositor's remark. Sampled rows, rich in hits. Any-hit rate of the full collection: about 10%. Unless noted, calls follow the shape of the dose curve; as a rule, active = well fitted curve in the direction sought with a large enough effect; inconclusive = small, poorly fitted or top-dose-only effect, or another doubt; inactive = no such curve, though single readings can be large; an effect the other way counts as inactive or inconclusive. Unless noted, % is scaled to controls: 0 for no effect and ±100 for the full control effect.
SMILES,Sfp inh,CCT chaperon mod,G9a inh,PLK1 PBD block,VDR inhibitor,Mm-Cpn inhibitor
CC(=O)c1ccc(NC(=O)c2ccc3nc(-c4ccco4)c(-c4ccco4)nc3c2)cc1,12.6µM*,-3.9,1.78µM*,23.8µM*,?,-3.6%
CC(C)CCOP(=O)(c1ccc(N(C)C)cc1)C(O)c1ccc(N(C)C)cc1 (stereo not drawn),0.1%,-1.8,2.24µM*,2.5%,5.8%,-2.3%
CN(Cc1ccccc1)C(=S)NC(=O)c1ccccc1,10.0%,0.9,50.1µM*,-13.0%,0.3%,-2.8%
CCC(C)(C)C1CCC(=NNC(=S)Nc2ccccc2)CC1 (stereo not drawn),3.5%,-2.0,7.94µM*,-2.8%,-13.1%,-3.5%
CN(C(=O)CSc1ccc2c(c1)OCCO2)c1ccccc1,.,-2.1,.,?,-15.5%,-5.6%
C=CCOc1ccc(/C=C\c2nc(O)c([N+](=O)[O-])c(=O)[nH]2)cc1OC,8.8%,-2.2,79.4µM*,-15.8%,?,-3.6%
CC1(C)Cc2cccc(OCC(=O)NCCOc3ccccc3)c2O1,5.2%,0.7,-2.1%[59 µM],21.2µM*,?,-2.2%
COc1ccc(-c2ccc(SCC(=O)c3cccs3)nn2)cc1OC,18.8%,-2.8,50.1µM*,-15.5%,-4.5%,-27.6%
CC(C)COP(=O)(c1ccc(N(C)C)cc1)C(O)c1ccccn1 (stereo not drawn),79.4µM*,-1.9,3.55µM*,-2.1%,5.9%,-1.6%
COc1cccc(-c2cc(C(F)(F)F)n3nc(C)c(-c4ccccc4)c3n2)c1,.,.,0.3%[59 µM],.,-4.3%,.
COC(=O)C(=Cc1cc(Br)c(OC)c(Br)c1)C(=O)OC,?,.,.,.,8.91µM*,.
Cc1ccc(OCCCOc2cccc3cccnc23)cc1C,89.1µM*,-1.4,8.7%[12.7 µM],3.8%,15.3%,-10.6%
CCCOc1ccc(-c2nonc2NC(=O)c2ccco2)cc1OCCC,.,.,-0.8%[59 µM],.,3.9%,.
Cc1ccc(S(=O)(=O)NCCSc2nnc(N)s2)cc1,-26.2%,-3.1,12.6µM*,-3.5%,-8.7%,0.7%
Nc1cccc2c3c(oc12)CCCC3,-17.9%,-0.3,39.8µM*,3.4%,-5.2%,0.1%
Cc1cccc(CNC(=O)CCCN2C(=O)c3cccnc3Oc3ccccc32)c1,.,.,-2.4%[59 µM],.,11.4%,.
COc1cccc(N(CC(=O)N2CCC(C)CC2)S(=O)(=O)c2ccc(C)cc2)c1,.,.,-19.7%[59 µM],.,12.3%,.
CC(C)c1nc2ccc(C(=O)NCc3ccc(F)cc3)cc2o1,.,.,1.5%[59 µM],.,7.5%,.
CCCCCCCCc1nc(=S)[nH][nH]1,20µM*,1.0,0.891µM*,?,-1.9%,-0.4%
Cc1ccc(NC(=O)Cn2c(O)c(N=NC(=O)c3cc4ccccc4cc3O)c3ccccc32)cc1,-15.8%,-1.7,?,-27.0%,4.0%,1.6%
O=c1c2ccc(F)cc2sn1-c1ccccc1,.,-0.5,.,3.36µM*,.,.
COc1ccc(C2CC(c3ccc(OC)c(OC)c3)=NN2S(C)(=O)=O)cc1 (stereo not drawn),1.7%,-2.4,.,26.7µM*,?,3.0%
COc1ccc(S(=O)(=O)N(CC(=O)Nc2cccc(C)c2)c2ccc(C)cc2)cc1OC,.,.,-40.3%[59 µM],.,30.8%,.
CCC(C)c1ccc(O)c(N)c1 (stereo not drawn),50.1µM*,-1.5,2.82µM*,-2.4%,-7.5%,-0.1%
c1coc(-c2ncc[nH]2)c1,-26.1%,0.9,?,-3.5%,5.4%,-0.7%

# Source: PubChem BioAssay
